Cav3 T inh: human Cav3.2 channel inhibition, primary screen. O95180. Cav3.2-expressing cells, Fluo-4 calcium fluorescence FDSS; active compounds read low. B-score at 10 µM. hit rate 4% among 100,000;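 active = single-dose well whose peak fluorescence ratio is a statistical outlier from its plate by either plate-standardised score or position-corrected B-score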
CYP2C9 act: increases human cytochrome P450 2C9 activity. P11712. recombinant CYP2C9, luciferin-H conversion, luminescence; active compounds read high; factor 1 = untreated enzyme, 0 = blocked. activation factor at 5 µM. hit rate 1.4% among 96,000;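 active = activation factor of 2 or more for CYP2C9 at a 5 µM dose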;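 also: 0 = sulfaphenazole-blocked wells and 1 = vehicle-only wells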
Target sequence (P11712 whole entry, looked up): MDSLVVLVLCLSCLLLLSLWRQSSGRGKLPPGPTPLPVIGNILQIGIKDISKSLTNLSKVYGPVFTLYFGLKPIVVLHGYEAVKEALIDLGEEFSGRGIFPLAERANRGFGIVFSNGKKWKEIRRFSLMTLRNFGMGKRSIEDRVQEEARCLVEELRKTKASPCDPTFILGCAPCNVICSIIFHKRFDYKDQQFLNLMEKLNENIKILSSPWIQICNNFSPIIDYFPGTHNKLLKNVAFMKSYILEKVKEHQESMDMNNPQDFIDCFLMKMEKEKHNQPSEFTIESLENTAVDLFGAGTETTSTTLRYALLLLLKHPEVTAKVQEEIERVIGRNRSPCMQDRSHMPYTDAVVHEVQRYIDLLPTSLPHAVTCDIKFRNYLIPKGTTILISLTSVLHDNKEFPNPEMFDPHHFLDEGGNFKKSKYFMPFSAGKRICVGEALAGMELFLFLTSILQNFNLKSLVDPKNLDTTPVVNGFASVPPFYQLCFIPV
CYP2C19 inh: blocks human cytochrome P450 2C19 | P33261 | CYP2C19 Supersomes, luciferin-H EGE luminescence, 30 min | inhibition, % at 5 µM | hit rate 21% among 96,000 | AID 778;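 active = CYP2C19 inhibition above a set limit at 5 µM in the primary screen, cut at about 50% in these data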;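 also: plate controls were negative control wells for no effect and 2.5 mM tranylcypromine positive control for full effect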
CYP2C9 inh: blocks human cytochrome P450 2C9; P11712; CYP2C9 Supersomes, luciferin-H conversion, luminescence; inhibition, % at 5 µM; hit rate 20% among 96,000; AID 777;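 active = blocking of liver enzyme CYP2C9 beyond about 50% at 5 µM, limit read from the data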
CYP2C19 activ: activators of human cytochrome P450 2C19. recombinant CYP2C19, luciferin-H EGE luminescence; active compounds read high; 0 = fully inhibited enzyme, 1 = untreated enzyme. activation factor at 5 µM. 96,000 tested, under 10 active;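 active = activation factor of at least 2 at 5 µM in the primary screen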;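 also: 0 = wells with 2.5 mM tranylcypromine and 1 = vehicle-only wells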
* marks the source's active call; other numbers are inactive results; nt = no result shown. Most compounds without a hit are left out; they make up all but 27% or so of the library.

SMILES	Cav3 T inh	CYP2C9 act	CYP2C19 inh	CYP2C9 inh	CYP2C19 activ
COc1ccc(C(=O)n2nnc3ccccc32)cc1Br	nt	1	5	5	1
Cc1noc(C)c1COc1ccc(C(=O)NCc2ccccn2)cc1	0.026	1.2	-13	-16	1.1
CC1(C)N([O-])C2=C(c3ccccc3C2=O)[N+](=O)C1(C)C	0.038	0.8	44	16	0.6
CCN1CCN(Cc2nc(N)nc(Nc3ccc(C)c(C)c3)n2)CC1	-3.6	1.2	-14	-19	1.1
COc1ccc(C=O)cc1COc1ccc(Cl)cc1[N+](=O)[O-]	-0.039	0.9	14	15	0.9
CN(CC(=O)NC1CCCCC1)S(=O)(=O)c1ccc(Cl)cc1	0.58	1	6	4	0.9
COc1ccccc1-c1c(C)nn2c(N3CCCCCC3)cc(C)nc12	-1.5	0.9	6	9	0.9
c1ccc2c(Nc3nnc(-c4ccncc4)s3)cccc2c1	0.027	0.1	96*	90*	0
O=C(CSc1nc(-c2ccco2)cc(C(F)(F)F)n1)NC1CCCCCCC1	-0.32	nt	nt	nt	nt
CC(C)C12CN3CC(C(C)C)(CN(C1)C3c1ccccc1)C2O (stereo unspecified)	0.74	1	-11	-4	1.1
Cn1c(SCC(=O)NCCN2C(=O)CSC2=O)nc2ccccc2c1=O	0.95	0.9	46	12	0.5
COc1ccccc1CNC(=O)c1ccc(NS(=O)(=O)c2c(C)noc2C)cc1	-1.6	0.2	12	78*	0.9
O=C(OCc1cc(=O)n2c(n1)sc1ccccc12)c1ccc2c(=O)n3c(nc2c1)CCC3	0.62	0.2	29	76*	0.7
COc1ccc(OCCN(C)Cc2ccccc2)cc1	0.85	1.2	68*	-19	0.3
CCOc1cc(CNCCO)cc(Br)c1OCc1cccs1	1.2	1	45	4	0.6
COc1ccc(NC(=O)CSC2=C(C#N)C(c3ccco3)C3=C(CCCC3=O)N2)c(OC)c1 (stereo unspecified)	0.3	0.1	93*	85*	0.1
Cc1ccnc(NC(=O)c2ccc(COc3ccc(Cl)cc3)o2)c1	-2	0.7	8	25	0.9
CCS(=O)(=O)Nc1ccc(NC(C)=O)cc1	0.0034	1.1	-12	-8	1.1
COc1cc(OC)cc(C(=O)N2CCCc3ccccc32)c1	-0.99	0.8	76*	24	0.2
O=C(c1ccccc1)N(Cc1ccc(F)cc1)C1CCS(=O)(=O)C1 (stereo unspecified)	0.82	1	36	2	0.6
CNc1ncc(C(=O)c2ccc(Cl)c(Cl)c2)s1	-0.022	0.5	53*	48	0.5
O=C(CSc1nc2ncccc2[nH]1)NCc1ccccc1	1.2	1.2	30	-24	0.7
COc1ccccc1N1CCN(C(CNS(=O)(=O)c2ccccc2)c2cccnc2)CC1 (stereo unspecified)	-0.66	0.4	86*	62*	0.1
COC(=O)[C@@H]1C[C@@]2(O)[C@@H](O)[C@@H](O)[C@@H](O)C[C@H]2N1CC(c1ccccc1)c1ccccc1	-2.2	nt	nt	nt	nt
CCn1c(SCC(N)=O)nc2c1c(=O)n(C)c(=O)n2C	-0.084	1.1	-15	-13	1.2
SMILES	Cav3 T inh	CYP2C9 act	CYP2C19 inh	CYP2C9 inh	CYP2C19 activ
COc1ccccc1CCNCc1ccc(OC)c(OCc2ccccc2)c1	-4.8*	1.2	42	-17	0.6
Cc1ccc(C(=O)NCCSC2CCCCC2)cc1S(=O)(=O)Nc1ccccc1	-3.8*	0.7	32	28	0.7
Cc1ccc(CS(=O)(=O)CCC(=O)NCCN2CCCC2)cc1	nt	0.8	-6	16	1.1
Cc1nn(Cc2ccc([N+](=O)[O-])cc2)c(=O)n1-c1ccc(F)cc1	0.57	0.1	46	86*	0.5
CCOC(=O)c1c(NC(=O)Cn2nnc(-c3ccc(Cl)cc3)n2)sc(CC)c1C	-1	0.3	15	74*	0.9
Cc1ccc(S(=O)(=O)N2CCN(S(=O)(=O)c3ccccc3)C2)cc1	nt	0.4	56*	57*	0.4
O=C(NCCO)c1ccc2nc(-c3ccco3)c(-c3ccco3)nc2c1	0.5	1	10	3	0.9
COC(=O)COc1ccc(C(=O)OC)cc1	-0.016	0.7	81*	29	0.2
C=CCNC(=O)CCCc1ccccc1	-0.51	1	67*	4	0.3
CCOc1ccc(C(=O)N[C@H](C(=O)O)C(C)C)cc1	0.62	0.9	6	11	0.9
Cc1oc(-c2cccs2)nc1CSCC(=O)NC1CC1	1.5	1	7	5	0.9
CCOc1ccc(N2CC(C(=O)Nc3cccc(C)c3C)CC2=O)cc1 (stereo unspecified)	-0.15	0.7	8	34	0.9
Cc1cccc(C)c1NC(=O)C(NC=O)c1ccc(N(C)C)cc1 (stereo unspecified)	0.85	0.4	64*	60*	0.4
O=C(O)CCCNS(=O)(=O)c1ccc(Br)s1	0.13	0.9	7	10	0.9
CCc1nnc(NC(=O)CSc2nnc(C)n2CC2CCCO2)s1 (stereo unspecified)	0.57	1.1	-19	-8	1.2
CCOC(=O)NC1(C(F)(F)F)NC(=O)N(C2CCCCC2)C1=O (stereo unspecified)	1.8	0.8	16	16	0.8
O=C(COc1ccccc1Cl)c1ccc2c(c1)CCCC2	nt	1.9	0	-93	1
CC(C(=O)Nc1ccc2c(c1)OCCO2)N1CCN(C(=O)c2ccco2)CC1 (stereo unspecified)	nt	0.9	-8	10	1.1
CC(=O)NC(N1CCCCC1)C(F)(F)C(F)(F)C(F)(F)C(F)F (stereo unspecified)	-1.3	0.3	99*	65*	0
CCSc1nc(-c2ccc(OC)cc2)n(-c2nc3ccccc3s2)n1	-2.8	0.5	12	54*	0.9
O=C(Nc1ncnc2c1ncn2C1OC(COC(=O)c2ccccc2)C(F)C1O)c1ccccc1 (stereo unspecified)	0.15	0.1	80*	86*	0.2
COc1ccccc1NC(=O)CSc1nc(C)c2c(c1C#N)CCCC2	-1.6	0.8	22	19	0.8
O=C(COc1ccc(Cl)cc1)N(Cc1ccccc1)c1ccccn1	-4.1	0.5	98*	55*	0
CNc1c2c(nn1C)CCCC2	nt	1.5	-2	-48	1
O=C1OC(c2ccc3c(c2)OCO3)N(C(=O)c2ccc(Cl)c(Cl)c2)c2ccccc21 (stereo unspecified)	-3.1	0.1	84*	86*	0.2
C=CCn1c(SCC(=O)c2cc(C)n(CCOC)c2C)nc2sc(C)c(C)c2c1=O	0.93	0.7	22	28	0.8
CCCn1nnc(NCc2ccc(OCc3cccs3)c(OC)c2)n1	0.14	0.1	48	86*	0.5
CN(c1cccc(NC(=O)c2ccc(Cl)c(S(=O)(=O)Nc3ccccc3)c2)c1)S(C)(=O)=O	-3.8	0	85*	97*	0.2

Screening data deposited in PubChem BioAssay by several laboratories.
